According to PubChem BioAssay (Tox21):
Active and inactive are the calls of the source. Entries that show only a call come without a potency. Calls follow the shape of the dose curve; as a rule, active = well fitted curve in the direction sought with a large enough effect in the repeat runs; inconclusive = weak or mixed curves; inactive = flat fitted curve, though single readings scatter. Starred links: 1 amine or outer side, 2 acyl side, 3 side chain; linkers in the order of their positions; H or OH if unused. Positions of bridges follow the written chain, without caps; N, C: chain ends. Non-standard residues stand in square brackets, D forms with d. Residues, ends and D or L forms follow the SMILES beside them. *: point of attachment. X5 = NC1=N[C@@H]([C@H](N[*:1])C(=O)[*:2])C[C@H](O)N1; ΔAla(Z-3-ureido) = NC(=O)N/C=C(\N)C(=O)O; β3hOrn = NCCC[C@H](N)CC(=O)*; Orn = NCCC[C@H](N)C(=O)O; Dap = NC[C@H](N)C(=O)O; Mpa = O=C(O)CCS

test: qHTS assay to test for compound auto fluorescence at 535 nm (green) in HEK293 cell free culture (AID 720682); conditions: cell-free medium, green autofluorescence 485/535 nm; series mostly up to 46 µM
Procedure, shortened: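 Fluorescein serves as the green reference fluorophore; each compound's intrinsic emission at 535 nm (excitation 485 nm) is reported as an equivalent amount of that dye, measured in serum-containing DMEM without cells.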

**Q.** For `COc1ccc2c(=O)c(C)c(-c3ccccc3)oc2c1CN(C)C`, which Potency is on record?
**A.** Its Potency is “inactive”.

**Q.** With `CCOC(=O)COc1ccc2c(C)c(CCN(CC)CC)c(=O)oc2c1` as the molecule, how does the Potency read?
**A.** The Potency was “inactive”.

**Q.** For `O=C(O)[C@H](CC(=O)N1C[C@H]2CCCC[C@H]2C1)Cc1ccccc1`, which Potency is on record?
**A.** The Potency was “inactive”.

**Q.** For `C=C1/C(=C\C=C2/CCC[C@]3(C)[C@@H]([C@H](C)OCCC(C)(C)O)CC[C@@H]23)C[C@@H](O)C[C@@H]1O`, which Potency is on record?
**A.** Its Potency is “inactive”.

**Q.** With `N=C(N)c1ccc(OCCCOc2ccc(C(=N)N)cc2Br)c(Br)c1` as the molecule, how does the Potency read?
**A.** Its Potency is “inactive”.

test: qHTS assay to test for compound auto fluorescence at 590 nm (red) in HEK293 cell free culture (AID 720683); conditions: cell-free medium autofluorescence, Ex540/Em590 red; series mostly up to 46 µM
Procedure, shortened: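 Cell-free wells of DMEM with 10% FBS received compound, and intrinsic fluorescence was read at excitation/emission 540/590 nm. Values expressed as equivalence to Rose Bengal sodium.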

**Q.** For `COCC1=C(C(=O)OC(C)OC(=O)OC(C)C)N2C(=O)[C@@H](NC(=O)/C(=N\OC)c3csc(N)n3)[C@H]2SC1` (stereo partly specified), which Potency is on record?
**A.** Its Potency is “inactive”.

**Q.** With `CO[C@@H]1[C@@H](O[C@@H]2O[C@H](C)[C@@H](O[C@H]3C[C@@](C)(O)[C@@H](OC(=O)CC(C)C)[C@H](C)O3)[C@H](N(C)C)[C@H]2O)[C@@H](CC=O)C[C@@H](C)[C@@H](O)/C=C/C=C/C[C@@H](C)OC(=O)C[C@H]1O` as the molecule, how does the Potency read?
**A.** Its Potency is “inactive”.

**Q.** For `CC(=O)O[C@H]1C[C@@H]2CC[C@@H]3[C@H](CC[C@@]4(C)[C@H]3C[C@H](N3CC[N+](C)(C)CC3)[C@@H]4OC(C)=O)[C@@]2(C)C[C@@H]1N1CC[N+](C)(C)CC1`, which Potency is on record?
**A.** The Potency was “inactive”.

**Q.** Which Potency does the source give for `NCCC[C@H](N)CC(=O)N[C@H]1CNC(=O)[C@H]([C@H]2C[C@H](O)NC(N)=N2)NC(=O)/C(=C/NC(N)=O)NC(=O)[C@H](CO)NC(=O)[C@H](CO)NC1=O` (β3hOrn-[Dap]SS[ΔAla(Z-3-ureido)][X5]; lactam 1-C) here?
**A.** The Potency was “inactive”.

**Q.** For `CCOc1ccc(C[C@H]2NC(=O)CCSSC[C@@H](C(=O)N3CCC[C@H]3C(=O)N[C@@H](CCCN)C(=O)NCC(N)=O)NC(=O)[C@H](CC(N)=O)NC(=O)[C@H]([C@@H](C)O)NC(=O)[C@H]([C@@H](C)CC)NC2=O)cc1` ([Mpa][dY](Et)ITNCP[Orn]G-NH2; disulfide 1-6), which Potency is on record?
**A.** The Potency was “inactive”.

**Q.** With `O=P(O)(O)C(O)(Cc1cnc2ccccn12)P(=O)(O)O` as the molecule, how does the Potency read?
**A.** Its Potency is “inactive”.

**Q.** With `OCC(O)COc1ccc(Cl)cc1` (stereo unspecified) as the molecule, how does the Potency read?
**A.** Its Potency is “inactive”.

**Q.** With `CCCCCCCCCCCCCCCC(=O)OC[C@@H](NC(=O)C(Cl)Cl)[C@H](O)c1ccc([N+](=O)[O-])cc1` as the molecule, how does the Potency read?
**A.** The Potency was “inactive”.

**Q.** For `NC(=O)Oc1ccc(Cc2ccccc2)cc1`, which Potency is on record?
**A.** Its Potency is “inactive”.

**Q.** For `CCCC(CCC)C(N)=O`, which Potency is on record?
**A.** Its Potency is “inactive”.

**Q.** With `CC1CC(OC(=O)C(O)c2ccccc2)CC(C)(C)C1` (stereo unspecified) as the molecule, how does the Potency read?
**A.** The Potency was “inactive”.

**Q.** With `OC(CN1CCCCC1)c1cc(-c2ccccc2)on1` (stereo unspecified) as the molecule, how does the Potency read?
**A.** The Potency was “inactive”.

**Q.** Which Potency does the source give for `CCC(c1ccccc1)c1noc(CCN(CC)CC)n1` (stereo unspecified) here?
**A.** Its Potency is “inactive”.

**Q.** With `O=S(O)CNc1ccc(S(=O)(=O)c2ccc(NCS(=O)O)cc2)cc1` as the molecule, how does the Potency read?
**A.** Its Potency is “inactive”.

**Q.** Which Potency does the source give for `C=CCN1CCCC1CNC(=O)c1cc(S(N)(=O)=O)cc(OC)c1OC` (stereo unspecified) here?
**A.** The Potency was “inactive”.

**Q.** Which Potency does the source give for `CCCCCCCCCCCCCCCCCC(=O)OCCO` here?
**A.** The Potency was “inactive”.

**Q.** For `CCCCCCCCCCCCCCCCCCCCCC(=O)Nc1ccn([C@@H]2O[C@H](CO)[C@@H](O)[C@@H]2O)c(=O)n1`, which Potency is on record?
**A.** Its Potency is “inactive”.

**Q.** For `CCCCOC(=O)C(=O)Nc1cccc(-c2nn[nH]n2)c1`, which Potency is on record?
**A.** Its Potency is “inactive”.

**Q.** For `CCOC(=O)[C@H](CCc1ccccc1)N[C@H]1CCCN2CCC[C@@H](C(=O)O)N2C1=O`, which Potency is on record?
**A.** The Potency was “inactive”.

**Q.** For `CC(C)CN(C[C@@H](O)[C@H](Cc1ccccc1)NC(=O)O[C@@H]1CCOC1)S(=O)(=O)c1ccc(N)cc1`, which Potency is on record?
**A.** The Potency was “inactive”.

**Q.** For `O.O=C([O-])CC([S-])C(=O)[O-].[Au+].[Na+].[Na+]` (stereo unspecified), which Potency is on record?
**A.** Its Potency is “inactive”.

**Q.** For `O=P(O)(O)C(Sc1ccc(Cl)cc1)P(=O)(O)O`, which Potency is on record?
**A.** Its Potency is “inactive”.

**Q.** For `O=C(CCCN1CCC(C(=O)c2ccc(F)cc2)CC1)c1ccc(F)cc1`, which Potency is on record?
**A.** Its Potency is “inactive”.

**Q.** For `C[C@H]1C[C@H]2[C@@H]3CCC4=CC(=O)C=C[C@]4(C)[C@@]3(F)[C@@H](O)C[C@]2(C)[C@@]1(O)C(=O)CCl`, which Potency is on record?
**A.** The Potency was “inactive”.

**Q.** With `CC#CCC(C)[C@H](O)/C=C/[C@@H]1[C@H]2C/C(=C/CCCC(=O)O)C[C@H]2C[C@H]1O` (stereo partly specified) as the molecule, how does the Potency read?
**A.** Its Potency is “inactive”.

**Q.** With `NCCC[C@H](N)C(=O)O` as the molecule, how does the Potency read?
**A.** Its Potency is “inactive”.

**Q.** Which Potency does the source give for `CN1[C@@H]2CCC[C@H]1CC(NC(=O)c1nn(C)c3ccccc13)C2` (stereo partly specified) here?
**A.** Its Potency is “inactive”.

**Q.** For `CS(=O)(=O)NC(=O)CCC/C=C\C[C@H]1C(=O)C[C@@H](O)[C@@H]1/C=C/[C@H](O)COc1ccccc1`, which Potency is on record?
**A.** Its Potency is “inactive”.

**Q.** For `OC[C@@H](O)C(O)[C@H](O)CO`, which Potency is on record?
**A.** The Potency was “inactive”.

**Q.** Which Potency does the source give for `N[C@@H](C(=O)N[C@@H]1C(=O)N2C(C(=O)O)=C(CSc3cn[nH]n3)CS[C@H]12)c1ccc(O)cc1` here?
**A.** Its Potency is “inactive”.

**Q.** With `CC1(C)S[C@@H]2[C@H](NC(=O)Cc3ccccc3)C(=O)N2[C@H]1C(=O)O` as the molecule, how does the Potency read?
**A.** The Potency was “inactive”.
